This passage reports outcome results from PubChem BioAssay (Tox21).

Each structure is given as a SMILES string. Inconclusive results are not listed. Active and inactive are the calls of the source. The call rests on the fitted dose curve; in most records, active means well fitted activation curve with a large enough effect in the signal ratio in the repeat runs (not every such curve was filed as active); inconclusive means weak or mixed curves; inactive means flat fitted curve, though single readings scatter; the % refers to the signal ratio.

The nature of this test: qHTS assay to identify small molecule agonists of the hypoxia (HIF-1) signaling pathway (AID 1224846). The conditions noted are these: HRE-bla ME-180 cells, beta-lactamase ratio, 17 h; series mostly up to 76.8 µM. The text has this:
U.S. Tox21 Program National Center for Advancing Translational Sciences [NCATS] NIH Chemical Genomics Center [NCGC] U.S. Environmental Protection Agency [EPA] National Institutes of Environmental Health Sciences [NIEHS] National Toxicology Program [NTP] U.S. Food and Drug Administration [FDA] Tox21 Assay Overview: Hypoxia-inducible factor-1 (HIF-1) is the major hypoxia-regulated transcription factor that controls cellular responses to low oxygen concentration. HIF-1 is composed of two subunits: hypoxia responsive HIF-1-alpha and constitutively expressed HIF-1-beta, which is also known as aryl hydrocarbon receptor nuclear translocator. During hypoxic conditions, HIF-1-alpha heterodimerizes with HIF-1-beta and translocates into the nucleus where the HIF-1 complex binds to the hypoxia-response element (HRE) and activates expression of target genes such as VEGF (vascular endothelial growth factor). The HIF-1 pathway is essential to normal growth and development, and is involved in the pathophysiology of cancer, inflammation, and ischemia. Using a beta-lactamase reporter-gene under control of the hypoxia response element, a cell-based assay [CellSensor(TM) HRE-bla ME-180 from Life Technologies, Carlsbad, CA] was used to measure hypoxia-induced signaling. Tox21 10K library compounds were measured for their ability to induce the reporter gene activity.
Tox21 Assay Protocol Summary: HRE-bla ME-180 cells were dispensed at 2,000 cells per well in 6 uL of assay medium containing 0.5% dialyzed FBS into black wall/clear-bottom 1536-well plates using a Multidrop Combi (Thermo Scientific, Waltham, MA) dispenser. After the assay plates were incubated at 37C and 5% CO2 for 5 hrs, 23 nL of compounds dissolved in DMSO, positive controls or DMSO only was transferred to each well of the assay plate using a Pintool station (Kalypsys, San Diego, CA). The assay plates were incubated at 37C and 5% CO2 for 17 hrs. One uL of LiveBLAzerTM B/G FRET substrate (CCF4-AM) (Life Technologies) was added to each well using a Flying Reagent Dispenser (Aurora Discovery, San Diego, CA).
(In qHTS, concentration-response curves come from the screen itself.)
With `ClCCCN1CCN(c2cccc(Cl)c2)CC1`, the outcome was inactive.

For the molecule `CCC1(c2ccccc2)C(=O)NC(=O)NC1=O`, the result was inactive.

On to `CC1COC2(c3ccccc3Cl)c3cc(Cl)ccc3NC(=O)CN12` (stereo not given), for which the result was inactive.

As for `CC1(C(=O)Nc2ccc(O)c(Cl)c2Cl)CCCCC1`, the result was inactive.

Consider `CCN(Cc1ccc(Cl)nc1)/C(=C/[N+](=O)[O-])NC`, for which the result was inactive.

With `CNC(=O)Oc1ccccc1C1OCCO1`, the result was inactive.

For the molecule `CC(=O)C(Cl)Cl`, the outcome was inactive.

In the case of `OC(c1ccc(F)cc1)(c1cncnc1)c1ccccc1Cl` (stereo not given), the outcome was inactive.

In the case of `CC1=NNC(=O)N(/N=C/c2cccnc2)C1`, the result was inactive.

For the molecule `CCOP(=O)(N=C1SCCS1)OCC`, the outcome was inactive.

In the case of `O=P(O)(Oc1ccccc1)Oc1ccccc1`, the outcome was inactive.

`CN(N=O)C(N)=O`: the result was inactive.

As to `CC(CC(C#N)(c1ccccc1)c1ccccc1)N(C)C` (stereo not given), the outcome was inactive.

`CCN(CC)C(=O)[C@@H]1C=C2c3cccc4[nH]cc(c34)C[C@H]2N(C)C1`: the outcome was inactive.

For the molecule `CC(C)CC#N`, the outcome was inactive.

Turning to `COC(=O)C(C)Oc1ccc(Oc2ccc(Cl)cc2Cl)cc1` (stereo not given), the result was inactive.

With `CCCCOC(=O)c1ccccc1C(=O)O`, the result was inactive.

`COc1cccc(C(=O)NN(C(=O)c2cc(C)cc(C)c2)C(C)(C)C)c1C`: the outcome was inactive.

Regarding `Cc1ncc2n1-c1ccc(Cl)cc1C(c1ccccc1F)=NC2`, the outcome was inactive.

In the case of `N#CC(Cl)(Cl)Cl`, the outcome was inactive.

Take `CNC(=O)Oc1c(C(C)(C)C)cc(C)cc1C(C)(C)C`: the result was inactive.

With `CCCCN(CCCCO)N=O`, the result was inactive.

As to `O=C(CCCN1CCC(n2c(=O)[nH]c3ccccc32)CC1)c1ccc(F)cc1`, the outcome was inactive.

In the case of `CC(C(O)c1ccccc1)N(C)C/C=C/c1ccccc1` (stereo not given), the outcome was inactive.

For the molecule `N#CC(O)c1ccccc1` (stereo not given), the result was inactive.

`Fc1cc(Br)ccc1CBr`: the result was inactive.

Take `CCCCc1ccc(O)cc1`: the result was inactive.

Take `O=[N+]([O-])c1cc(Cl)c(Cl)c(Cl)c1`: the result was inactive.

With `CCC#N`, the outcome was inactive.

In the case of `CNC(=O)O/N=C(\C)SC`, the result was inactive.

As to `Cc1cc(C)nc(Nc2ccccc2)n1`, the outcome was inactive.

For the molecule `CC(COc1ccc(Oc2ccccc2)cc1)Oc1ccccn1` (stereo not given), the result was inactive.

On to `CSc1ccc(C(=O)C(C)(C)N2CCOCC2)cc1`, for which the result was inactive.

Consider `COc1ncc(F)c2nc(S(=O)(=O)Nc3c(F)cccc3F)nn12`, for which the result was inactive.

As for `CC1CCCCC1NC(=O)Nc1ccccc1` (stereo not given), the outcome was inactive.

For the molecule `CN/C(=N\[N+](=O)[O-])NCC1CCOC1` (stereo not given), the outcome was inactive.

Consider `Cc1ncsc1CCCl`, for which the result was inactive.

In the case of `c1coc(-c2nc3ccccc3[nH]2)c1`, the result was inactive.

Turning to `CCC(C)(C)c1cc(-n2nc3ccccc3n2)c(O)c(C(C)(C)CC)c1`, the result was inactive.

`OC(Cn1cncn1)(c1ccc(F)cc1)c1ccccc1F` (stereo not given): the result was inactive.
